Screen size: about 370,000 compounds; about 3,800 (1%) were called active. The full list was thinned out, with actives kept by preference. Values without a mark were called inactive. Rule as the data show it: active = activation above about 7.8%; inactive = the rest.
Assay: SMARCA2 (BRM) function activators, primary screen, cell-based, luminescence, high throughput (AID 652017);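 also: 0% = vehicle wells and 100% = reference activator wells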
Conditions: MG213 cells, MMTV-luciferase reporter, dexamethasone, overnight; at 9.1 µM; active compounds read high

Going from `CCC(=O)Nc1ccc2c(c1)C(=O)N(C)[C@H]1CC[C@H](CC(=O)NCCOC)O[C@@H]1CO2` to `CN1C(=O)c2cc(NS(C)(=O)=O)ccc2OC[C@@H]2O[C@@H](CC(=O)NCc3ccc(-c4ccccc4)cc3)CC[C@H]21`, the activation rises from -1.86% to 0.34%.

First: CC(CCN1CCC(C(O)(c2ccccc2)c2ccccc2)CC1)Oc1ccc([N+](=O)[O-])cc1Cl (stereo not given)
Second: O=C(CSc1nnc(COc2ccccc2)n1Cc1ccco1)c1ccc2ccccc2c1
The activation of the first is higher: 5.01% for the first, -6.31% for the second.

First: Cc1ccccc1NC(=O)c1cc(S(=O)(=O)N2CCOCC2)cs1
Second: CC(=O)Nc1ccc(S(=O)(=O)N2CCN(c3ccc([N+](=O)[O-])c(NCCN4CCOCC4)c3)CC2)cc1
The activation of the first is higher: -0.28% for the first, -2.48% for the second.

First: Cc1cc(C(=O)NNC(=S)NC(C)c2ccccc2)cs1 (stereo not given)
Second: CC(C)(COC(=O)Nc1ccccc1)COC(=O)Nc1ccccc1
The activation of the first is higher: -0.96% for the first, -1.85% for the second.

First: COC(=O)[C@]12C[C@H](CC(=O)NCc3ccccc3)C(=O)N(CCC3=CCCCC3)C1=C[C@H](C(C)C)O[C@@H]2C1CC1
Second: Cc1ccccc1CN1CCNC(=O)C1CC(=O)NCCC1=CCCCC1 (stereo not given)
The activation of the first is lower: 0.2% for the first, 5.02% for the second.

First: C=CCN1C(=O)[C@@H](CC(=O)N2CCN(C(=O)c3ccco3)CC2)[C@]2(C(=O)OC)CCCCC=C12
Second: O=C(N1CCOCC1)N1CC[C@H]2[C@H](CCCN2Cc2ccc(F)cc2)C1
The activation of the first is lower: -3.14% for the first, -1.37% for the second.

Going from `COC(=O)C12C=C3CC(c4ccccc4)=C3C(=O)N1Cc1[nH]c3ccccc3c1C2` (stereo not given) to `COC(=O)C1=C(C)N(Cc2ccccc2C(F)(F)F)C(=NCC2CC2)NC1c1cccc(Cl)c1` (stereo not given), the activation rises from -3.71% to -1.87%.

Going from `Cc1ccn(CCC(=O)N2c3ccccc3CC2C)n1` (stereo not given) to `CCOc1ncccc1C(=O)OCC(=O)N1c2ccccc2CC1C` (stereo not given), the activation rises from -2.39% to -1.56%.

Going from `O=C(NCc1ccncc1)C(=O)NCc1ccco1` to `Cc1ccc(SCC(=O)NC(=O)NCc2ccco2)c(C)c1`, the activation falls from -0.15% to -0.59%.

Compared with `CN[C@H]1C[C@H]2c3cc(N4CCOCC4)ccc3CCN2C[C@H]1[C@H](C)O`, `CN(C(=O)CC1C(=O)NCCN1Cc1ccc2ccccc2c1)C1CCOCC1` (stereo not given) is higher in activation: -3.84% for the first, -1.84% for the second.

Going from `C=C(C)C#CC(Cc1ccccc1)N(CC1CC1)/C(N)=N/C(=O)OCc1ccccc1` (stereo not given) to `O=C(Nc1ccc(Br)cc1)OCCN1C(=O)CCC12CCC(c1ccccc1)CC2` (stereo not given), the activation rises from -1.63% to -0.9%.

First: COc1cc(NC(=S)NCc2ccco2)c(OC)cc1Cl
Second: CCOc1cc(NC(=S)NCCCN(C)C)c(OCC)cc1NC(=O)C1CC1
The activation of the first is lower: 0.64% for the first, 1.16% for the second.

Compared with `Cc1ccc(CSc2nnc(SCC(=O)NN=Cc3cc(Br)ccc3F)s2)cc1`, `COc1ccc(-c2cc(-c3nnc(SCc4ccc([N+](=O)[O-])cc4)n3N)[nH]n2)cc1` is higher in activation: -6.75% for the first, -5.07% for the second.

Going from `CC(C)(C)OC(=O)NCc1cc(F)ccc1/C=C/S(=O)(=O)NCCc1ccccc1` to `CCN(CC)C(=O)CSc1nnc(-c2ccc(S(=O)(=O)NCc3ccccc3Cl)cc2)o1`, the activation rises from -3.29% to -2.52%.

Compared with `CCOC(=O)Nc1ccc(S(=O)(=O)N(C)C(C)C)cc1`, `O=C(O)CN1c2cccc3cccc(c23)S1(=O)=O` is lower in activation: -0.48% for the first, -0.74% for the second.

First: COc1ccccc1OCC(=O)OCc1cc(-c2ccco2)on1
Second: COc1cccc(NC(=O)CSc2nnc(-c3cccnc3)o2)c1
The activation of the first is higher: 1.73% for the first, -0.51% for the second.

Compared with `N/C(=N\OC(=O)CCC1CCCCC1)c1ccccn1`, `COc1ccccc1C(=O)NCCC(=O)NC1=NCCS1` is lower in activation: 3.7% for the first, -1.3% for the second.

Compared with `S=C(NCCC1=CCCCC1)Nc1ccccc1`, `Cc1nn(C(C)C(=O)NCCC2=CCCCC2)c(=O)c2nn(-c3ccccc3)c(C)c12` (stereo not given) is lower in activation: 2.03% for the first, 0.01% for the second.

First: Cc1ncn2cc(-c3ccc(Cl)cc3Cl)[nH]c(=O)c12
Second: COc1ccc(-n2c(SC)nc(O)cc2=O)cc1
The activation of the first is higher: 5.25% for the first, -1.4% for the second.

Compared with `O=C(NC1=NCCS1)c1ccc(Cl)s1`, `COC(=O)Cc1nnn2c1[C@H](C)[C@H](c1ccccc1Br)OCC2` is lower in activation: 3.86% for the first, -2.14% for the second.

Compared with `COC(=O)Cc1nnn2c1[C@H](C)[C@@H](OC)c1cc(Br)ccc1-2`, `COc1ccc(C2C(C(C)=O)=C(O)C(=O)N2c2nccs2)cc1` (stereo not given) is higher in activation: -2.14% for the first, 1.1% for the second.

Compared with `COc1ccc(-n2c(COc3ccc(C)cc3)nnc2SCC(=O)Nc2ccc(Oc3ccccc3)cc2)cc1`, `COc1ccc(/C=C2\CC3(OC(C)=O)CCCN2C3)cc1` (stereo not given) is higher in activation: -5.92% for the first, -1.45% for the second.

With `Cc1cc(C(=O)NNC(=S)Nc2ccccc2C)cs1` the activation was 8.64% (active).
In the case of `CCCC(=O)N1c2ccc(-c3csc(N)n3)cc2CC1C` (stereo not given), the activation is reported as 13.2% (active).
In the case of `Cc1ccc(NC(=O)C(=O)NCc2ccco2)c(C)c1`, the activation is reported as 9.32% (active).
For `CCOc1cc(NC(=S)NCCCOC)c(OCC)cc1NC(=O)c1ccco1`, the activation was 9.88% (active).
For `CCOC(=O)Nc1ccc(NC(=O)OCC)cc1`, the activation was 11.1% (active).
For `COc1ccccc1OCC(=O)O/N=C(\N)c1ccccn1`, the activation was 8.43% (active).
With `C1=C(CCNc2ncnc3c2cnn3-c2ccccc2)CCCC1` the activation was 10.2% (active).
For `COc1ccc(C(=O)NC2=NCCS2)c(OC)c1`, the activation was 8.02% (active).
With `COC(=O)Cc1nnn2c1[C@H](C)[C@H](c1ccccc1[N+](=O)[O-])OCC2` the activation was 9.58% (active).
For `COc1ccc(-c2csc(Cc3nc(O)cs3)n2)cc1`, the activation was 16.8% (active).
In the case of `CCN(CC)C(=O)CSc1nnc(-c2cccc(OC)c2)o1`, the activation is reported as 8.29% (active).
